According to PubChem BioAssay AID2570 (National Center for Advancing Translational Sciences (NCATS), 2010):
Records with an inconclusive call do not appear. Activity calls are given as the source filed them. The call rests on the fitted dose curve; in most records, active means well fitted curve in the direction sought with a large enough effect; inconclusive means small, poorly fitted or top-dose-only effect, or another doubt; inactive means no such curve, though single readings can be large or run the other way.

Target: Vasopressin V1b receptor (Homo sapiens) (UniProt P47901)
Sequence (P47901 whole entry, looked up): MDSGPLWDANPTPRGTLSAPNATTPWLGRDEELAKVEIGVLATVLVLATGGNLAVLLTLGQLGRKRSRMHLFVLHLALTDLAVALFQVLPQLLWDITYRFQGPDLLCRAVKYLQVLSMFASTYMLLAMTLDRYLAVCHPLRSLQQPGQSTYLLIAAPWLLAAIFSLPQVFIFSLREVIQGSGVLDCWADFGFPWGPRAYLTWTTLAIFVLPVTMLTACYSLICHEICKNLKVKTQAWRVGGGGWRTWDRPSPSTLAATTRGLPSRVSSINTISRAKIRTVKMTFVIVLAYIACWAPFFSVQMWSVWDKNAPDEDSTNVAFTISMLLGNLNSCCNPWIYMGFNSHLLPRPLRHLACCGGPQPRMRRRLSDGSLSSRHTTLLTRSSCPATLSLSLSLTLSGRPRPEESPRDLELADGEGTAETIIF
Assay: Counterscreen Concentration-Response Assay for Antagonists of the Neuropeptide S Receptor: Vasopressin Receptor Calcium Signal Transduction
Settings: CHO-AVPR1B, vasopressin-stimulated calcium fluorescence, FDSS
How it was run: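 CHO cells stably expressing human AVPR1B, calcium-dye loaded, were given compound, then stimulated with 60 nM vasopressin in HBSS/0.1% BSA. Peak kinetic fluorescence was normalized to DMSO and no-signal controls; AC50 from Hill fits.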

SMILES | max response
COc1ccc(C2c3c(nc(CCc4ccccc4)[nH]c3=O)Oc3ccc4ccccc4c32)cc1OC (stereo not given) | 1.09% (inactive)
CCOC(=O)CC(=O)Nc1ncnc2c1C(c1ccccc1)c1c(ccc3ccccc13)O2 (stereo not given) | -17.5% (inactive)
N=c1c2c(ccn1-c1ccccc1)Oc1ccc3ccccc3c1C2c1ccccc1 (stereo not given) | -28.3% (inactive)
COc1cccc(C2c3c(ncn(-c4cccc(OC)c4)c3=N)Oc3ccc4ccccc4c32)c1 (stereo not given) | -13.6% (inactive)
COc1cccc(C2c3c(ncn(-c4ccc(Br)cc4)c3=N)Oc3ccc4ccccc4c32)c1 (stereo not given) | 0.304% (inactive)
O=C(NCc1ccccc1)Nc1ncnc2c1C(c1ccccc1)c1c(ccc3ccccc13)O2 (stereo not given) | -5.16% (inactive)
N=c1c2c(ccn1CCc1ccccc1)Oc1ccc3ccccc3c1C2c1ccccc1 (stereo not given) | 11.4% (inactive)
N=c1c2c(ncn1CCN1CCOCC1)Oc1ccc3ccccc3c1C2c1ccccc1 (stereo not given) | 25.9% (inactive)
COc1cccc(C2c3c(ncn(-c4ccccc4)c3=N)Oc3ccc4ccccc4c32)c1 (stereo not given) | -8.43% (inactive)
CCOC(=O)CCC(=O)Nc1ncnc2c1C(c1ccccc1)c1c(ccc3ccccc13)O2 (stereo not given) | -0.278% (inactive)
COc1cccc(C2c3c(ncn(-c4ccc(C)cc4)c3=N)Oc3ccc4ccccc4c32)c1 (stereo not given) | -0.274% (inactive)
O=C(CCc1ccccc1)Nc1ncnc2c1C(c1ccccc1)c1c(ccc3ccccc13)O2 (stereo not given) | -23% (inactive)
COc1cccc(C2C(C#N)=C(NC(=O)NCc3ccccc3)Oc3ccc4ccccc4c32)c1 (stereo not given) | -21.8% (inactive)
COc1ccc(C2c3c(N)nc(CCCc4ccccc4)nc3Oc3ccc4ccccc4c32)cc1OC (stereo not given) | -15.9% (inactive)
Cc1c(P(=S)(c2ccccc2)c2ccccc2)c2ccccc2n1CCCc1ccccc1 | 8.85% (inactive)
N=c1c2c(ccn1CCCc1ccccc1)Oc1ccc3ccccc3c1C2c1ccccc1 (stereo not given) | -23.7% (inactive)
Cc1c(P(=S)(c2ccccc2)c2ccccc2)c2ccccc2n1CCc1ccccc1 | -38.1% (inactive)
Cc1c(P(=S)(c2ccccc2)c2ccccc2)[n+]2ccccc2n1C/C=C/c1ccccc1 | 1.44% (inactive)
COc1cccc(C2c3c(ncn(-c4ccccc4Cl)c3=N)Oc3ccc4ccccc4c32)c1 (stereo not given) | 1.44% (inactive)
COc1ccc(C2C3=C(N=CN(CCN4CCOCC4)C3N)Oc3ccccc32)cc1OC (stereo not given) | 19.6% (inactive)
